From PubChem BioAssay (NCI)
The panel holds about 83,000 compounds, 20% with a hit somewhere; the sample as a whole holds those more often.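 Compound tested at a single concentration for 48 hours in 96-well plates; a percent growth value below 10 was scored as active.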 A number with no mark means an inactive call. The source made the active and inactive calls.

Tested on: MDA-MB-468 breast
Assay: NCI-60 one-dose screen, 48 h (100 = growth as untreated, 0 = no growth, -100 = all killed)
Details: 10 µM unless noted

Row | SMILES | growth
1 | Cc1nn(-c2ccccc2)c(-n2ccnc2)c1/C=N/Nc1nc(-c2ccc(F)cc2)cs1 | 27.3%
2 | O=C(CN1C(=O)S/C(=C\C(Cl)=C\c2ccccc2)C1=O)NC1C=CS(=O)(=O)C1 (stereo unspecified) | -54.5% (active)
3 | CCOC(=O)c1ccncc1 | 89.1%
4 | CC#Cc1nc(Nc2cc(C)[nH]n2)c2ccccc2n1 | 1.44% [100 µM] (active)
5 | C=CCSC1=NC2C(N(CC)C(=O)N2CC)N1/N=C/C=C/c1ccccc1OC (stereo unspecified) | 29.6%
6 | CCN(CC)c1ccc2c(c1)Oc1nc(N)c(C#N)c(N)c1C2Sc1ccc(C)cc1 (stereo unspecified) | -88.4% (active)
7 | OC[C@H]1OC([S-])[C@H](O)[C@@H](O)[C@@H]1O.[Au+] (stereo partly specified) | 90.7%
8 | CC(=O)Cc1cc(-c2cc(CC(C)=O)[nH]n2)n[nH]1 | 103%
9 | C=C1C(=O)O[C@H]2[C@H]1CC/C(COC(=O)C(=O)c1cn(C)c3ccc(Cl)cc13)=C\CC[C@@]1(C)O[C@@H]21 | -88.2% (active)
10 | Cc1cc2nc3c4cc(C#N)ccc4n(CCN(C)C)c3nc2cc1C | -41.7% (active)
11 | COc1cc(/C=C2\C(=O)ON=C2C)cc(OC)c1OC | 107%
12 | COC(=O)[C@]12CC[C@@H](C)[C@H](C)[C@@H]1C1=CC[C@@H]3[C@@]4(C)C=C(O)C(=O)[C@@]5(C)COC(=C54)C[C@@]3(C)[C@]1(C)CC2 | -57.7% (active)
13 | C=C(CO)[C@@H]1CC[C@]2(COC3CCCCO3)CC[C@]3(C)[C@H](CC[C@@H]4[C@@]5(C)C=C(C=O)C(=O)C(C)(C)[C@@H]5CC[C@]43C)[C@@H]12 (stereo partly specified) | -75.4% (active)
14 | Nc1ccc(NC(=O)c2cccc(N)c2)cc1 | 94.2%
15 | Cc1nc2c(-c3cnc(N)nc3)nc(N3CCOCC3)nc2n1C(C)C | -34.6% (active)
16 | O=C(OCC(O)C(=O)NC12CC3CC(CC(C3)C1)C2)c1cccc(Br)c1 (stereo unspecified) | 99.9%

Row | SMILES | growth
17 | CCN(CC)CC(=O)Nc1c(C)cc(C(=O)NN)cc1C | 107%
18 | COc1ccc(C2C3=C(COC3=O)N(CCO)c3cc(OC)c(OC)cc32)cc1 (stereo unspecified) | 110%
19 | C=CC1=NC(C)(C)CC(C)O1 (stereo unspecified) | 109%
20 | Nc1n[nH]c2cc(F)c([C@@H]3Nc4c(F)cc5[nH]ncc5c4[C@H]4C5CCC(C5)[C@@H]34)cc12 (stereo partly specified) | -0.149% (active)
21 | O=[N+]([O-])c1cc(NS(=O)(=O)c2ccccc2)ccc1NS(=O)(=O)c1ccccc1 | 92.9%
22 | CC1Cc2c(ncnc2-n2cnc3ccccc32)N(C)c2ccccc21 (stereo unspecified) | 9.47% (active)
23 | COc1ccc(-c2c(N)n[nH]c2-c2ccc(Cl)cc2O)cc1OC | 84.1%
24 | Cc1ccccc1Nc1n[nH]c(Cc2ccccc2)n1 | 104%
25 | Cc1c(Cl)ccc2c(C(=O)Cl)cc(-c3ccccc3)nc12 | 101%
26 | COc1ccc(-n2nnc(C(=O)NCCc3c[nH]c4ccc(F)cc34)c2C)cc1 | 109%
27 | COc1ccc(-c2cc(-c3cc(OC)ccc3OC)nc(SCC(=O)c3ccccc3)c2C#N)cc1 | 106%
28 | Nc1ccc(NC(=O)c2ccccc2)c2c1C(=O)c1ccccc1C2=O | 107%
29 | CC(=O)NC1C(O[C@H]2C[C@H]3[C@@H]4CC=C5C[C@@H](O)CC[C@]5(C)[C@H]4CC[C@]3(C)[C@H]2[C@H](C)C(=O)CCC(C)C)OCC(O)C1O (stereo partly specified) | 51.6%
30 | CCCn1c2cc(OCc3cn(-c4ccc(Cl)cc4)nn3)ccc2c2ccnc(C)c21 | 38.9%
31 | CCc1ccccc1NC(=O)/C(C#N)=C/c1ccc(OC)cc1 | 108%
